# Inconclusive results are not listed. Entries that show only a call come without a potency. A number with no mark means an inactive call. Calls of active or inactive are those of the source. Unless noted, calls come from the whole dose curve; as a rule, active = well fitted curve in the direction sought with a large enough effect in the repeat runs; inconclusive = weak or mixed curves; inactive = no such curve, though single readings can be large; an effect the other way counts as inactive or inconclusive.
# Legend:
# [1] = target: Aryl hydrocarbon receptor (Homo sapiens) (UniProt P35869); assay: qHTS assay to identify small molecule that activate the aryl hydrocarbon receptor (AhR) signaling pathway (AID 743085); note: nearly all actives have a fitted effect of over 15% in size; note: potency is the fitted concentration of half-maximal effect;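 for activation: HG2L7.5c1 human HepG2 liver cells with stably integrated DRE-driven firefly reporter; series mostly up to about 70 µM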
# Aryl hydrocarbon receptor (Homo sapiens), sequence (P35869 whole entry, looked up): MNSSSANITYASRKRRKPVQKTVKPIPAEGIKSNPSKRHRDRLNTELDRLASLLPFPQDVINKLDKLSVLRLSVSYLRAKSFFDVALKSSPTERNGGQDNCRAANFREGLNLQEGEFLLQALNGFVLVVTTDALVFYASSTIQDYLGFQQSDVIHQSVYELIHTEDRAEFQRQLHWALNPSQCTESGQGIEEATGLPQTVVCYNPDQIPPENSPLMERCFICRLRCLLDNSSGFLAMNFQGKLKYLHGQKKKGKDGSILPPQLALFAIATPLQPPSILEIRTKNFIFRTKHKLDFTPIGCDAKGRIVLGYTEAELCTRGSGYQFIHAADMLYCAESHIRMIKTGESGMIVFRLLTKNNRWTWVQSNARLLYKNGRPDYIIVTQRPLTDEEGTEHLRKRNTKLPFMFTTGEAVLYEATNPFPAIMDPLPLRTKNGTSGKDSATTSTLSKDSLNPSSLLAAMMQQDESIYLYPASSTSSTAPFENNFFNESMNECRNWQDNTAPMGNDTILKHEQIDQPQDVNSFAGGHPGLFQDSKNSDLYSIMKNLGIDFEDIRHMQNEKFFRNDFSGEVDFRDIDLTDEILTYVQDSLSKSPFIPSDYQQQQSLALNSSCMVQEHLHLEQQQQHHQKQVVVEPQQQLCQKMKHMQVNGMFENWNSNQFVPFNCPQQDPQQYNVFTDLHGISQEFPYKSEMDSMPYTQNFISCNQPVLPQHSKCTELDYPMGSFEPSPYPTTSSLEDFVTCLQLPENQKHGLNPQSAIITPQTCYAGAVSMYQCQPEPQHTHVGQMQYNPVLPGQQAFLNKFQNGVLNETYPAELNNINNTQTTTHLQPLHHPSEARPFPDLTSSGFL
# Procedure, shortened: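 Luminescence (ONE-Glo) from a dioxin-responsive-element luciferase reporter in HG2L7.5c1 HepG2 cells after 24 hr compound exposure at 37C; viability measured by CellTiter-Fluor fluorescence beforehand.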
# [2] = qHTS assay to identify small molecule that activate the aryl hydrocarbon receptor (AhR) signaling pathway - cell viability counter screen (AID 743086);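 note: HepG2 liver cells carrying the AhR DRE luciferase reporter; series mostly up to about 70 µM; nearly all actives have a fitted effect of over 45% in size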
# Procedure, shortened: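 HepG2-AhR-luc (HG2L7.5c1) cells, 4000/well, treated 24 h at 37 C with compound; viability measured as CellTiter-Fluor fluorescence after 30 min in the same wells as the luciferase read.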
# [3] = target: Peroxisome proliferator-activated receptor gamma (Homo sapiens) (UniProt P37231); assay: qHTS assay to identify small molecule agonists of the peroxisome proliferator-activated receptor gamma (PPARg) signaling pathway (AID 743094; active = well fitted activation curve with a large enough effect in the signal ratio in the repeat runs, not every such curve was filed as active; the % refers to the signal ratio)
# Peroxisome proliferator-activated receptor gamma (Homo sapiens), sequence (P37231 whole entry, looked up): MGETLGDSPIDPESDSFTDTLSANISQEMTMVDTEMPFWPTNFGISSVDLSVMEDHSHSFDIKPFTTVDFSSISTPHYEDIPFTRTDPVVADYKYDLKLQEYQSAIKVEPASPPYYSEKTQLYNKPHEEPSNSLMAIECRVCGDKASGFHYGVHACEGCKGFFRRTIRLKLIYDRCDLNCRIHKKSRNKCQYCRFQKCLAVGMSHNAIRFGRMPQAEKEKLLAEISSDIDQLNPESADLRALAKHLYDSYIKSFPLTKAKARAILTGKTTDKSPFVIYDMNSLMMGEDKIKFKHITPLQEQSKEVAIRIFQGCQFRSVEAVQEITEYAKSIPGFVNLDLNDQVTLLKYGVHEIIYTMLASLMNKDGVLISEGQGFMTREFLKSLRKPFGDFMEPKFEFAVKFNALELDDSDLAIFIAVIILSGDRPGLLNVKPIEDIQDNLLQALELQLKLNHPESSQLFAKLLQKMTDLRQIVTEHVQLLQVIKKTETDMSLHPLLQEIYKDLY
# Procedure, shortened: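 Cells from the PPARg UAS-bla HEK293H line are plated and incubated 5 h at 37C. Compounds in DMSO are pinned in and left 17 h at 37C. LiveBLAzer B/G substrate is then added for 1 h at room temperature before fluorescence is measured.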
# [4] = target: Peroxisome proliferator-activated receptor gamma (Homo sapiens) (UniProt P37231); assay: qHTS assay to identify small molecule antagonists of the peroxisome proliferator-activated receptor gamma (PPARg) signaling pathway (AID 743191; calls by dose curve; note: series mostly up to about 63 µM; nearly all actives have a fitted effect of over 30% in size)
# Procedure, shortened: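 GeneBLAzer PPARg UAS-bla HEK293H cells, 5 h post-plating, exposed to compounds 17 h at 37C. LiveBLAzer B/G FRET substrate added for 1 h at room temperature; beta-lactamase reporter read by fluorescence intensity.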
# [5] = qHTS assay to identify small molecule antagonists of the peroxisome proliferator-activated receptor gamma (PPARg) signaling pathway - cell viability counter screen (AID 743194); note: nearly all actives have a fitted effect of over 55% in size
# Procedure, shortened: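 Cytotoxicity counter screen in PPARg-bla HEK293H cells, same wells as reporter assay. Compounds plus 50 nM rosiglitazone (final) for 17 h at 37 C, then viability read by CellTiter-Glo luminescence.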
# [6] = qHTS assay for small molecule agonists of the antioxidant response element (ARE) signaling pathway (AID 743202; active = well fitted activation curve with a large enough effect in the signal ratio in the repeat runs, not every such curve was filed as active; the % refers to the signal ratio)
# Procedure, shortened: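 HepG2 ARE-bla reporter line, 2,000 cells/well; 5 h preincubation 37 C/5% CO2; compound (DMSO) 16 h 37 C; B/G FRET substrate 2 h RT; fluorescence intensity.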
# [7] = qHTS assay for small molecule agonists of the antioxidant response element (ARE) signaling pathway - cell viability counter screen (AID 743203; calls by dose curve; note: nearly all actives have a fitted effect of over 55% in size)
# Procedure, shortened: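 Cytotoxicity was tested in parallel with the ARE reporter screen. ARE-bla HepG2 cells were exposed to compounds for 16 hrs, and viability was taken from CellTiter-Glo luminescence.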
# [8] = qHTS assay for small molecule activators of the heat shock response signaling pathway - cell viability counter screen (AID 743209); note: nearly all actives have a fitted effect of over 50% in size
# Procedure, shortened: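 Cytotoxicity counter screen run in parallel with the HSE beta-lactamase reporter, using the same wells. HeLa HSE-bla cells received compound for 5 h at 37 C; ATP-based CellTiter-Glo luminescence was measured after 30 min at room temperature.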
# [9] = qHTS assay to identify small molecule agonists of the peroxisome proliferator-activated receptor delta (PPARd) signaling pathway - cell viability counter screen (AID 743211); note: nearly all actives have a fitted effect of over 55% in size
# Procedure, shortened: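 Viability was measured as CellTiter-Glo luminescence (30 min, room temperature) in the same wells as the beta-lactamase readout. GeneBLAzer PPARd UAS-bla HEK293H cells received compound after 5 h plating and were incubated 17 h at 37 C.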
# [10] = qHTS assay to identify small molecule antagonists of the peroxisome proliferator-activated receptor delta (PPARd) signaling pathway - cell viability counter screen (AID 743213); note: nearly all actives have a fitted effect of over 50% in size
# Procedure, shortened: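 CellTiter-Glo was added to PPARd-bla HEK293H wells following 17 h compound treatment in the presence of 300 nM L165041. Luminescence was recorded after 30 min at room temperature.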
# [11] = qHTS assay to identify small molecule agonists of the farnesoid-X-receptor (FXR) signaling pathway - cell viability counter screen (AID 743218); note: nearly all actives have a fitted effect of over 45% in size
# Procedure, shortened: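 Cells were seeded, left 5 h at 37 C and 5% CO2, then dosed with compound in DMSO for 16 h. After the beta-lactamase FRET read, CellTiter-Glo was added and luminescence measured 30 min later.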
# [12] = qHTS assay to identify small molecule antagonists of the farnesoid-X-receptor (FXR) signaling pathway - cell viability counter screen (AID 743221; active = well fitted cell-killing curve with a large enough effect in the repeat runs, not every such curve was filed as active; note: nearly all actives have a fitted effect of over 50% in size)
# Procedure, shortened: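 Cytotoxicity counter screen run in the FXR-bla reporter wells: HEK 293T cells exposed to compound with 50 uM (final) chenodeoxycholic acid for 16 h, 37 C, then viability measured by CellTiter-Glo luminescence after 30 min, room temperature.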
# [13] = target: Vitamin D3 receptor (Homo sapiens) (UniProt P11473); assay: qHTS assay to identify small molecule agonists of the vitamin D receptor (VDR) signaling pathway (AID 743222; calls by dose curve)
# Vitamin D3 receptor (Homo sapiens), sequence (P11473 whole entry, looked up): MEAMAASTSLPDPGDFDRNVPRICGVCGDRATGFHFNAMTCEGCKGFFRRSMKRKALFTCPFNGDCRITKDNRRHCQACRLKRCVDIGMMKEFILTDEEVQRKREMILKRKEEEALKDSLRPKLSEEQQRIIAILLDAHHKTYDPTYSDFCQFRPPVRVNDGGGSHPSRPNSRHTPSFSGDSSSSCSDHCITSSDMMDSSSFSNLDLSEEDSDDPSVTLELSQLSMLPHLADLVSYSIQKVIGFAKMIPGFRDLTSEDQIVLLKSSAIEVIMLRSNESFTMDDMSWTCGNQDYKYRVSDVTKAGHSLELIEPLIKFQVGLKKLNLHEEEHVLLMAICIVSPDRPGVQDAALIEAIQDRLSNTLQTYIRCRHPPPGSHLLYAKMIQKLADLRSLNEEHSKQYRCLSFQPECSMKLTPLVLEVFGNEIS
# Procedure, shortened: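 Cells carrying a VDR-driven beta-lactamase reporter are seeded at 2,000 per well and rested 4 h. Compounds in DMSO are added for 16 h at 37C, and FRET substrate fluorescence is measured after 2 h at room temperature.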
# [14] = target: Vitamin D3 receptor (Homo sapiens) (UniProt P11473); assay: qHTS assay to identify small molecule antagonists of the vitamin D receptor (VDR) signaling pathway (AID 743223; active = well fitted inhibition curve with a large enough effect in the signal ratio in the repeat runs, not every such curve was filed as active; the % refers to the signal ratio)
# Procedure, shortened: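 Antagonist mode: compound added to VDR-bla cells alongside agonist 1alpha,25-dihydroxyvitamin D3 (3 nM final), incubation 16 h at 37C. Read-out is LiveBLAzer FRET fluorescence, 2 h at room temperature.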
# [15] = qHTS assay to identify small molecule agonists of the vitamin D receptor (VDR) signaling pathway - cell viability counter screen (AID 743224); note: nearly all actives have a fitted effect of over 50% in size; note: potency is the fitted concentration of half-maximal effect
# Procedure, shortened: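 Cells: VDR-bla, 2,000/well, settled 4 h. Treatment: compounds in DMSO, 16 h, 37C/5% CO2. Readout: CellTiter-Glo luminescence after 30 min RT.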
# [16] = target: Peroxisome proliferator-activated receptor delta (Homo sapiens) (UniProt Q03181); assay: qHTS assay to identify small molecule agonists of the peroxisome proliferator-activated receptor delta (PPARd) signaling pathway (AID 743212; calls by dose curve)
# Peroxisome proliferator-activated receptor delta (Homo sapiens), sequence (Q03181 whole entry, looked up): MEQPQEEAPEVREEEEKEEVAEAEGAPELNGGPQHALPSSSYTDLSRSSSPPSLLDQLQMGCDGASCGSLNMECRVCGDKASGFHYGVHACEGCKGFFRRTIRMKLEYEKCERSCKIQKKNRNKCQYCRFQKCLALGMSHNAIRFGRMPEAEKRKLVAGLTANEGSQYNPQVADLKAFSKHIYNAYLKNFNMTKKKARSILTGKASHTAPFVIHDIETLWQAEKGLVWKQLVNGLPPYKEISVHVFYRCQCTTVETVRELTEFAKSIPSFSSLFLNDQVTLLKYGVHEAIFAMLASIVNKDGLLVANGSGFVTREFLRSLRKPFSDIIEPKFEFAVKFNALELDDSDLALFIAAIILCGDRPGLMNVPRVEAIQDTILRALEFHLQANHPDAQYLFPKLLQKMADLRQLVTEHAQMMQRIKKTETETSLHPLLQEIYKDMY
# Procedure, shortened: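 Read-out: beta-lactamase FRET fluorescence after 2 h room-temperature incubation with LiveBLAzer B/G substrate. Cells were HEK293H carrying a UAS-bla reporter for PPARd, treated at 37 C with DMSO-dissolved compounds.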
# [17] = target: Peroxisome proliferator-activated receptor delta (Homo sapiens) (UniProt Q03181); assay: qHTS assay to identify small molecule antagonists of the peroxisome proliferator-activated receptor delta (PPARd) signaling pathway (AID 743215; active = well fitted inhibition curve with a large enough effect in the signal ratio in the repeat runs, not every such curve was filed as active; the % refers to the signal ratio;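 note: cells stimulated with agonist L165041 at 300 nM final during compound exposure; series mostly up to about 62 µM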)
# Procedure, shortened: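 Cells: HEK293H with a UAS-driven beta-lactamase reporter responsive to PPARd. Compounds were co-added with L165041 (300 nM, final) and incubated 17 h at 37 C before a 2 h room-temperature FRET substrate step and fluorescence reading.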
# [18] = qHTS assay for small molecule activators of the heat shock response signaling pathway (AID 743210; active = well fitted activation curve with a large enough effect in the signal ratio in the repeat runs, with a control signal flat, not every such curve was filed as active; the % refers to the signal ratio;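 note: HeLa cells with beta-lactamase reporter driven by heat shock elements; series mostly up to about 63 µM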)
# Procedure, shortened: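 Beta-lactamase reporter read-out: FRET substrate fluorescence after 2.5 h at RT, following 5 h compound treatment at 37 C of HeLa cells carrying HSE-driven bla reporter; quantitative HTS format.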
# [19] = target: Bile acid receptor (Homo sapiens) (UniProt Q96RI1); assay: qHTS assay to identify small molecule antagonists of the farnesoid-X-receptor (FXR) signaling pathway (AID 743217; active = well fitted inhibition curve with a large enough effect in the signal ratio in the repeat runs, not every such curve was filed as active; the % refers to the signal ratio)
# Bile acid receptor (Homo sapiens), sequence (Q96RI1 whole entry, looked up): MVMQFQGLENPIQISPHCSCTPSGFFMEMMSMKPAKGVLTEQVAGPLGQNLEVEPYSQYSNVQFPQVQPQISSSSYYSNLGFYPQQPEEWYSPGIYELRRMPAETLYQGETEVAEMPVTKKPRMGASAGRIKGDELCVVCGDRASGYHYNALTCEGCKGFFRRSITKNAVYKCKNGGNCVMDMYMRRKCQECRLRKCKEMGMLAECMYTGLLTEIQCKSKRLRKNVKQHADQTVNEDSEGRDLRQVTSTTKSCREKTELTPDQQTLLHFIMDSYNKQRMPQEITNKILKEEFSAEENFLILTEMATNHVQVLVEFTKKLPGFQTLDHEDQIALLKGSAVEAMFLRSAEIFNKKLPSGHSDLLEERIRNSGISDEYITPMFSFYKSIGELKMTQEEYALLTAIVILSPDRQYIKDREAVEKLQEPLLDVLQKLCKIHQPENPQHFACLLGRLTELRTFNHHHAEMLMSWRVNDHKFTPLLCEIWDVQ
# Procedure, shortened: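 Cells carrying a UAS-driven beta-lactamase reporter (GeneBLAzer FXR-UAS-bla HEK 293T) were plated and rested 5 h at 37 °C. Compounds in DMSO were added alongside chenodeoxycholic acid agonist at 50 uM final and left 16 h at 37 °C before FRET substrate readout.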
# [20] = target: Bile acid receptor (Homo sapiens) (UniProt Q96RI1); assay: qHTS assay to identify small molecule agonists of the farnesoid-X-receptor (FXR) signaling pathway (AID 743220; active = well fitted activation curve with a large enough effect in the signal ratio in the repeat runs, not every such curve was filed as active; the % refers to the signal ratio)
# Procedure, shortened: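 FXR-UAS-bla HEK 293T cells carrying a UAS-driven beta-lactamase reporter were plated for 5 h at 37C/5% CO2, then exposed to DMSO-dissolved Tox21 10K compounds for 16 h at 37C. A LiveBLAzer B/G FRET substrate was loaded for 2 h at room temperature before fluorescence reading.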
SMILES,Potency [1],Potency [2],Potency [3],Potency [4],Potency [5],Potency [6],Potency [7],Potency [8],Potency [9],Potency [10],Potency [11],Potency [12],Potency [13],outcome [14],Potency [15],Potency [16],Potency [17],Potency [18],Potency [19],Potency [20]
CCOC(=O)Cc1cccc2ccccc12,inactive,inactive,inactive,inactive,inactive,inactive,inactive,inactive,inactive,inactive,inactive,inactive,inactive,inactive,inactive,–,–,–,–,–
Cc1[nH]c(C)c(Cl)c(=O)c1Cl,inactive,inactive,inactive,inactive,inactive,inactive,inactive,inactive,inactive,–,inactive,inactive,inactive,inactive,inactive,inactive,inactive,–,–,–
O=C1C(O)=C(O)C(=O)C(O)=C1O,inactive,inactive,inactive,inactive,inactive,inactive,inactive,inactive,inactive,inactive,inactive,inactive,inactive,inactive,inactive,inactive,inactive,inactive,inactive,–
Nc1cccc([N+](=O)[O-])c1,inactive,inactive,inactive,inactive,inactive,inactive,inactive,–,inactive,inactive,inactive,inactive,–,–,inactive,inactive,inactive,inactive,inactive,inactive
CCCCCCCCO[C@@H]1O[C@H](CO)[C@@H](O)[C@H](O)[C@H]1O,inactive,inactive,inactive,inactive,inactive,inactive,inactive,–,inactive,inactive,inactive,inactive,inactive,–,inactive,inactive,–,inactive,inactive,inactive
CCOCC(O)COc1ccc(NC(=O)CC[S+](C)C)cc1 (stereo not given),5.31 µM (active),inactive,inactive,inactive,inactive,inactive,inactive,inactive,inactive,–,inactive,inactive,inactive,–,inactive,inactive,inactive,–,inactive,–
CN(C)c1ccc(CCO)cc1,inactive,inactive,inactive,inactive,inactive,inactive,inactive,–,inactive,inactive,inactive,inactive,inactive,inactive,inactive,inactive,inactive,–,–,–
COCC(C)OC(C)=O (stereo not given),inactive,inactive,inactive,inactive,inactive,–,inactive,inactive,inactive,–,inactive,inactive,inactive,inactive,inactive,inactive,inactive,inactive,inactive,inactive
CC(=O)c1ccc2c(c1)N(CCCN(C)C)c1ccccc1S2,inactive,inactive,inactive,inactive,inactive,–,inactive,inactive,–,inactive,–,–,–,–,inactive,inactive,inactive,inactive,–,–
CCCCCCCCCCCC(=O)OC[C@@H](O)[C@H]1OC[C@H](OCCO)[C@H]1OCCO,inactive,inactive,inactive,inactive,inactive,–,inactive,inactive,–,–,–,inactive,inactive,–,–,inactive,–,–,–,–
NCCCN1CCOCC1,inactive,inactive,inactive,inactive,inactive,–,inactive,inactive,inactive,inactive,inactive,inactive,inactive,inactive,inactive,inactive,inactive,inactive,inactive,–
CN(C)CCN(Cc1ccccc1)c1ccccn1,inactive,inactive,inactive,inactive,inactive,inactive,–,inactive,–,inactive,–,inactive,inactive,inactive,inactive,inactive,inactive,inactive,–,–
CC(C)(COC(=O)c1ccccc1)COC(=O)c1ccccc1,inactive,inactive,inactive,inactive,inactive,inactive,–,inactive,inactive,inactive,inactive,inactive,inactive,–,inactive,inactive,inactive,inactive,–,–
NC(=O)C(c1ccccc1)(c1ccccc1)[C@@H]1CCN(CCc2ccc3c(c2)CCO3)C1,inactive,inactive,inactive,inactive,inactive,–,inactive,inactive,inactive,–,–,inactive,inactive,inactive,–,–,–,inactive,inactive,–
CCCCCCCCCCCCN1CCCCCC1=O,inactive,inactive,inactive,inactive,inactive,–,inactive,–,inactive,inactive,inactive,–,inactive,–,30.9 µM (active),inactive,–,–,inactive,–
O=C(Cl)c1cc(C(=O)Cl)cc(C(=O)Cl)c1,inactive,inactive,inactive,inactive,inactive,–,–,inactive,inactive,inactive,inactive,inactive,–,–,inactive,inactive,inactive,–,inactive,–
